Data published in PubChem BioAssay AID1851 (National Center for Advancing Translational Sciences (NCATS), 2009).
In all, about 16,000 compounds went through this assay and about 4,000 (25%) were called active. About 26% were inconclusive and are not listed. Calls follow the shape of the dose curve; as a rule, active = well fitted curve in the direction sought with a large enough effect; inconclusive = small, poorly fitted or top-dose-only effect, or effect the other way; inactive = no such curve, though single readings can be large or run the other way. These entries were drawn from the full list.

Target: Cytochrome P450 2C9 (Homo sapiens) (UniProt P11712)
Test: Cytochrome panel assay with activity outcomes
Settings: recombinant CYP, pro-luciferin dealkylation, luminescence, p450-cyp2c9; series mostly up to 57.1 µM; activity, negative = inhibition: at the top concentration
% is scaled to controls: 0 for no effect and ±100 for the full control effect.

Chain of Cytochrome P450 2C9 (Homo sapiens) (P11712 whole entry, looked up): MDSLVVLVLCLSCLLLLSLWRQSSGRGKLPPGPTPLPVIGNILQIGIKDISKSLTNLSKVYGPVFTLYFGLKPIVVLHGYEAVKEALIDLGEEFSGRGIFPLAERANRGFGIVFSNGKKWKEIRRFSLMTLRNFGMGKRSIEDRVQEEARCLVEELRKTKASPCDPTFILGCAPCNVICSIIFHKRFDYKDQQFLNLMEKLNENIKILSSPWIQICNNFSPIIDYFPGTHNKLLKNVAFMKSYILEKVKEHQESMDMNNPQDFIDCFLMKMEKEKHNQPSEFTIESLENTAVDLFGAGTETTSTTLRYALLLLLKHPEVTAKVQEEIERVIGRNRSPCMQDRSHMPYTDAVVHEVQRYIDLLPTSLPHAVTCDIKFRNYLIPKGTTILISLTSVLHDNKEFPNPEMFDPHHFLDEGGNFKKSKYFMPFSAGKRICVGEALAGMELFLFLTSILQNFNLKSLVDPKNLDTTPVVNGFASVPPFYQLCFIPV

SMILES	AC50	activity, negative = inhibition
COc1cccc(Sc2cc(N3CCOCC3)nc(-c3ccccc3)n2)c1	10 µM (active)	–
O=c1c[n+](CCCC[n+]2cc(=O)o[nH]2)[nH]o1	–	10.6% [at 11.4 µM] (inactive)
N#Cc1cccc(-c2nccc(NCc3ccccc3)n2)c1	–	-19.1% [at 2.29 µM] (inactive)
CC(C)OC(=O)c1cc2c(OC[C@@H](O)CNC(C)(C)C)cccc2[nH]1	–	-2.97% (inactive)
O=C(CC1C(=O)N(c2ccc(Cl)cc2)C(=S)N1CCc1ccncc1)Nc1ccc(F)cc1 (configuration not stated)	0.0631 µM (active)	–
OCCN=c1cc(-c2ccccc2)oc2ccc(Cl)cc12	2 µM (active)	–
CCC1(C)Nc2ccccc2C(=O)N1O (configuration not stated)	–	12.4% (inactive)
COc1ccc(-c2nc3cnc(Nc4cccc(OC)c4)nc3n(Cc3cccs3)c2=O)cc1	–	-0.306% (inactive)
O=C(Nc1cccc2[nH]ncc12)c1ccc(F)cc1	–	-3.46% (inactive)
Cc1ccccc1OC/C(O)=C(\C#N)c1nc2ccccc2[nH]1	–	-1.16% (inactive)
CCn1c(-c2nonc2NC(=O)c2ccccc2)nc2ccccc21	0.501 µM (active)	–
O=[N+]([O-])c1ccc(CSc2ncnc3c2ncn3[C@@H]2O[C@@H](CO)[C@@H](O)[C@H]2O)cc1	–	5.51% (inactive)
O=C(Nc1cccc(NC(=O)c2ccc(-c3cccc(Br)c3)o2)c1)c1ccco1	5.01 µM (active)	–
c1ccc(-c2nc(N3CCCCCC3)nc(-n3ccnc3)n2)cc1	5.01 µM (active)	–
O=C1c2cccc3c(Nc4ccccc4Cl)c([N+](=O)[O-])cc(c23)C(=O)N1CCO	2.82 µM (active)	–
CCOc1ccc(NC(=O)C(=O)NCC2CCCN2CC)cc1 (configuration not stated)	–	-22.5% (inactive)
O=P(O)(O)CCP(=O)(c1ccccc1)c1ccccc1	–	1.21% (inactive)
O=C(Nc1cc2ccccc2oc1=O)C1CCCCC1	–	-15.2% (inactive)
CCCCN(CC)S(=O)(=O)c1ccc(C(=O)Nc2nnc(CSC)o2)cc1	0.891 µM (active)	–
S=c1c2[nH]cnc2ncn1CCSc1ncnc2nc[nH]c12	–	-0.398% [at 11.4 µM] (inactive)
O=C(NCc1nc2ccccc2[nH]1)[C@H]1C[C@@H]1[C@H](NP(=O)(c1ccccc1)c1ccccc1)c1ccccc1	12.6 µM (active)	–
Cc1cnc(CNc2cc(-c3ccc(C(=O)N(C)C)cc3)ncn2)cn1	–	23.4% [at 2.29 µM] (inactive)
O=C1CC(c2ccc3c(c2)OCO3)CN1 (configuration not stated)	–	-13% (inactive)
NC(N)=NC(N)=Nc1cccc(Cl)c1	–	4.42% (inactive)

SMILES	AC50	activity, negative = inhibition
C#CCCCO/N=C1/C[C@@H](O)[C@@H](O)[C@@H]2[C@@H]3C(=O)N(CCC(=O)OCC)C(=O)[C@H]3CC[C@H]12	–	12.8% [at 11.4 µM] (inactive)
Cc1nc(SCC(=O)NCCc2ccc(Cl)cc2)nc(C)c1C	–	-28% (inactive)
C#CCOCCCC(=O)O	–	14.4% [at 11.4 µM] (inactive)
CCN1C(=O)/C(=C2\SC(=S)N(CCCOC)C2=O)c2ccccc21	0.794 µM (active)	–
CC(=O)NC1(c2cccc(F)c2)CCN(CC(=O)NC2CCCCC2)CC1	–	-16.3% (inactive)
O=C(Nc1ccc2c(c1)OCCO2)c1cc2sccc2n1Cc1ccc(F)cc1	3.55 µM (active)	–
Nc1ccccc1N=Nc1c(S(=O)(=O)O)cc2cc(S(=O)(=O)O)cc(O)c2c1O	–	-15.1% [at 11.4 µM] (inactive)
Cn1c(=O)cc(SCC(=O)NCCCN2CCOCC2)c2ccc(Cl)cc21	inactive	–
Cc1nonc1NC(=O)N1CCCC1	–	9.91% (inactive)
COc1cc(C(=O)NC(=S)Nc2cccc(-c3cc4ccccc4oc3=O)c2)cc(OC)c1OC	3.55 µM (active)	–
COCCN(C(=O)Nc1ccc(OC)cc1OC)C1CCN(C(C)=O)CC1	–	-16.3% (inactive)
Cc1ccc(C(C(=O)NCc2ccco2)N(C(=O)CNC(=O)c2cccs2)c2ccc(C)cc2)cc1 (configuration not stated)	–	-21.2% (inactive)
N=C(N)SCc1nc2ccccc2c(=O)n1-c1ccccc1Cl	3.16 µM (active)	–
O=C(N/C(=C/c1ccc(Br)cc1)c1nc2ccccc2[nH]1)c1ccco1	–	-21.8% (inactive)
Cc1sc(=NC(=O)c2ccco2)n(C)c1-c1ccc(F)cc1	8.91 µM (active)	–
Cc1cccc(C)c1NC(=O)CCN1C(=O)C2C3CCC(C3)C2C1=O (configuration not stated)	–	-43.2% (inactive)
O=C1C(SCCO)=C(SCCO)C(=O)c2ccccc21	5.01 µM (active)	–
COCCN1CN=C(Nc2nc3ccccc3s2)NC1	–	-22.2% (inactive)
COc1ccc(CNc2ccnc(-c3ccccc3C(F)(F)F)n2)c(OC)c1	–	3.78% [at 2.29 µM] (inactive)
C=C[C@]1(C)C[C@H](OC(=O)CO)[C@]2(C)C3C(=O)CC[C@]3(CC[C@H]2C)[C@H](C)[C@H]1O (some centres not stated)	–	4.64% [at 11.4 µM] (inactive)
COc1ccccc1CNCc1cccs1	–	5.82% (inactive)
COc1ncc2nc(-c3ccc(F)cc3)c(=O)n(C)c2n1	–	6.98% (inactive)
CN1CCN(NC(=O)c2ccccc2F)CC1	–	-0.803% (inactive)
